# Reference: PubChem BioAssay AID624156 (Broad Institute, 2012)
# In all, about 46,000 compounds went through this assay and about 900 (2%) were called active. Another 1% or so got no clear call; they are omitted. This is one part of a sample in which actives are shown more often than they occur. Rule as the data show it: active = ROS induction above about 79% (passing the limit was not always enough); inconclusive = no clear call, values can overlap the other calls.
# Test: ROS inducers in U2OS cancer cells, primary screen, cell-based, H2DCF-DA fluorescence (AID 624156);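 also: 0% = DMSO vehicle median and 100% = reference compound median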
# Conditions: at 10 µM, stronger effect = higher value
row,Compound,ROS induction (% of piperlongumine)
1,COC(=O)C1=C(N)Oc2cc(C)oc(=O)c2C1c1cccnc1 (configuration not stated),69.7% (inactive)
2,CCOC(=O)c1nnn2c1nc(N1CCN(c3ccccc3)CC1)c1ccccc12,155% (active)
3,CC(C)(C)C(=O)CSc1nc2ccccc2c(=O)n1CC1CC1,120% (active)
4,C[C@H]1CN([C@@H](C)CO)C(=O)c2cc(NC(=O)Cc3cn(C)c4ccccc34)ccc2O[C@H]1CN(C)Cc1ccc(Cl)c(Cl)c1,4.82% (inactive)
5,Cc1cccc(NC(=O)c2nnn(-c3cccc(C(F)(F)F)c3)c2N)c1,-17.1% (inactive)
6,CN(C(=O)c1noc2c1CSc1ccccc1-2)c1cccc(C(F)(F)F)c1,-4.5% (inactive)
7,O=C(c1cncc(NS(=O)(=O)c2ccc(Cl)cc2)c1)N1CCN(Cc2ccccc2)CC1,41.7% (inactive)
8,C[C@@H]1CN([C@H](C)CO)C(=O)Cc2cc(NC(=O)Cn3cnnn3)ccc2O[C@@H]1CN(C)S(=O)(=O)c1ccc(F)cc1,3.99% (inactive)
9,CC1=C(C(=O)OC(C)C)C(c2cn(-c3ccccc3)nc2-c2ccc(OC(C)C)cc2)NC(=O)N1 (configuration not stated),-3.28% (inactive)
10,C[C@@H]1CCCCO[C@H](CN(C)S(=O)(=O)c2cccs2)[C@@H](C)CN([C@H](C)CO)C(=O)c2cc(NC(=O)Nc3ccccc3)ccc2O1,37.3% (inactive)
11,COc1ccc(C=NCc2ccc(OC)c(OC)c2)cc1OC,12.4% (inactive)
12,CNC[C@H]1Oc2ccc(NS(=O)(=O)c3cn(C)cn3)cc2C(=O)N([C@@H](C)CO)C[C@@H]1C,5.85% (inactive)
13,CCCC(O)C#Cc1cnc2c(c1)C(=O)N([C@H](C)CO)C[C@H](C)[C@H](CN(C)Cc1ccc(F)cc1)O2 (some centres not stated),94.3% (active)
14,COc1ccc(-c2cc(C(F)(F)F)nc(SCCC(=O)N(C)c3ccccc3)n2)cc1,33.5% (inactive)
15,Brc1ccc(/C=N/n2cnnc2SCc2ccccc2)cc1,2.37% (inactive)
16,C=CCn1c(=S)sc2c(SCC(=O)N3CCc4ccccc43)ncnc21,-9.07% (inactive)
17,Nc1ncnc2nc(N3CCCCC3)[nH]c12,-11.8% (inactive)
18,C[C@H](CO)N1C[C@H](C)[C@@H](CN(C)C(=O)Nc2ccc3c(c2)OCO3)Oc2c(cccc2N(C)C)C1=O,6.93% (inactive)
19,CCn1c2ccccc2c2nnc(SCC(=O)O)nc21,-16.9% (inactive)
20,C[C@H](CO)N1C[C@H](C)[C@H](CN(C)Cc2ccccc2)Oc2ncc(-c3ccccc3)cc2C1=O,3.81% (inactive)
21,Cc1cc(-c2cccs2)c2c(N)c(C(=O)c3ccccc3)sc2n1,95.7% (active)
22,O=c1c2ccccc2nc(SCc2cccc(F)c2)n1C1CC1,17.8% (inactive)
23,c1ccc(Cn2c3ccccc3c3nnc(SCc4ccc5nonc5c4)nc32)cc1,21.9% (inactive)
24,COc1ccc(/C=C(/NC(=O)c2ccccc2)C(=O)N2CC3(C)CC2CC(C)(C)C3)cc1 (configuration not stated),1.8% (inactive)

row,Compound,ROS induction (% of piperlongumine)
1,N#CC(C(=O)Nc1cccc(C(F)(F)F)c1)=C1CCCCCC1,14.7% (inactive)
2,C[C@@H]1CN([C@@H](C)CO)C(=O)c2cc(NC(=O)C3CC3)ccc2O[C@H]1CN(C)C,-0.632% (inactive)
3,CC1CCN(S(=O)(=O)c2ccc(Cl)c(C(=O)Nc3ccccc3[N+](=O)[O-])c2)CC1,-11.1% (inactive)
4,COc1ccc(OC)c(NC(=O)CSc2n[nH]c(-c3ccncc3)n2)c1,148% (active)
5,Cc1ccc2c(Sc3ccc(Cl)cc3)c(C(=O)NC3CCCC3)[nH]c2c1,-12.5% (inactive)
6,O=C(N1CCCCC1)[C@@]1(CCS(=O)(=O)c2ccccc2)N=C(c2ccc(OCCCO)cc2)O[C@H]1c1ccccc1,97.7% (active)
7,Cc1noc(C)c1NC(=O)N(C)C[C@@H]1Oc2ccc(NC(=O)Nc3ccc(C(F)(F)F)cc3)cc2C(=O)N([C@H](C)CO)C[C@@H]1C,-6.13% (inactive)
8,C=CCn1c(SCc2nnc(SCC(=O)c3ccc(Cl)cc3)o2)nnc1-c1ccccc1,-1.34% (inactive)
9,O=C(CSc1nnc(-c2ccccc2)c(-c2ccccc2)n1)Nc1ccccc1,-5.87% (inactive)
10,CCc1cccc(O[C@@H]2O[C@@H]3COC(c4ccccc4)O[C@H]3[C@H](O)[C@H]2NC(C)=O)c1 (some centres not stated),-15.2% (inactive)
11,O=C1N(CCS(=O)(=O)c2ccccc2)Cc2ccccc2[C@H]2OC(c3ccc(OCCCO)cc3)=N[C@@]12CCS(=O)(=O)c1ccccc1,141% (active)
12,C[C@@H]1CN([C@H](C)CO)C(=O)c2cc(NC(=O)Nc3ccc(C(F)(F)F)cc3)ccc2O[C@H]1CN(C)C(=O)Nc1ccccc1,23.2% (inactive)
13,O=C(c1cc([N+](=O)[O-])ccc1NCc1cccnc1)N1CCOCC1,1.17% (inactive)
14,CCOC(=O)C1CCN(C(=O)CN2C(=O)c3ccccc3C2=O)CC1,-6.98% (inactive)
15,NS(=O)(=O)c1ccc(CCNC2=CC(=O)OC23CCCCC3)cc1,-9.03% (inactive)
16,COCc1cc(C)nc2sc(C(N)=O)c(N)c12,10.2% (inactive)
17,CO[C@H]1O[C@H](CO)[C@@H](OC(=O)Nc2ccccc2-c2ccccc2)[C@H](OC(=O)Nc2ccccc2)[C@H]1OC(=O)Nc1ccccc1,132% (active)
18,CCC/C=C/C(=O)OC1C(O)C23C(O)OC4(CCC5C6(C)CCC(OC7OC(C(=O)O)C(O)C(OC8OC(CO)C(O)C(O)C8OC8OC(C)C(O)C(O)C8OC8OCC(O)C(O)C8O)C7OC7OC(CO)C(O)C(O)C7O)C(C)(C)C6CCC5(C)C4(C)CC2OC(C)=O)C3CC1(C)C (configuration not stated),-31.6% (inactive)
19,Cc1ccc(NC(=O)c2ccc(CSc3ccccn3)cc2)c(C)c1,-9.72% (inactive)
20,O=C(O)c1ccc(S(=O)(=O)c2ccc(Cl)cc2)cc1,-2.87% (inactive)
21,C[C@@H]1CN([C@H](C)CO)C(=O)Cc2cc(NS(=O)(=O)c3cn(C)cn3)ccc2O[C@@H]1CN(C)C(=O)Nc1ccccc1,-5.68% (inactive)
22,Cc1cccc(Cn2c(SCc3ccc(C(=O)N4CCCCC4)cc3)nc3ccncc32)c1,-1.54% (inactive)
23,C[C@@H]1CN([C@H](C)CO)C(=O)c2cc(NC(=O)NC3CCCCC3)ccc2O[C@H]1CN(C)S(C)(=O)=O,-3.72% (inactive)
